Most compounds without a hit are left out; they make up all but 1.1% or so of the library.
NCOA2 inhibitor = inhibits human steroid receptor coactivator 2; Q15596; 370,000 compounds, 0.17% hits; inhibition, % at 9 µM; HEK293 GAL4-SRC2 luciferase reporter, luminescence;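 active = inhibition above the mean inhibition of all tested compounds plus 3 SD, set per campaign, cut at about 52% in these data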;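 also: 0% = DMSO treated cells and 100% = cells given Gossypol at 36 µM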
LRH-1 inv ag = suppresses constitutive activity of human LRH-1 | O00482 | inhibition, % at 3.6 µM | AID 602396 | 360,000 compounds, 0.13% hits | HEK293T StAR-luciferase reporter, LRH-1 transfected, 24 h;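 active = inhibition above the mean inhibition of all tested compounds plus 3 SD, cut at about 73% in these data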;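 also: 0% = DMSO wells and 100% = reporter-only cells lacking LRH-1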
SRC3 inh = inhibitors of human steroid receptor coactivator 3 (SRC3); HEK293 GAL4-SRC3 luciferase reporter, luminescence; 360,000 compounds, 0.17% hits; Q9Y6Q9; inhibition, % at 3.6 µM; AID 588352;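 active = inhibition above a per-campaign cutoff, the mean of all compounds plus 3 SD, cut at about 60% in these data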;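 also: 0% = DMSO-treated cells and 100% = gossypol-treated cells at 36 µM; higher means less SRC3-driven luciferase light from the GAL4 reporter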
Gli-Sufu block = Gli-Sufu pathway antagonism. inhibition, % at 5 µM. AID 588413. Sufu-KO-LIGHT fibroblasts, Gli luciferase reporter luminescence. 340,000 compounds, 0.74% hits;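 active = inhibition above about 55%, limit read from the data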;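 also: 0% = DMSO-treated cells and 100% = wells with medium but no cells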
NCOA1 inh = human NCOA1 inhibition. Q15788. inhibition, % at 3.6 µM. HEK293 GAL4-SRC1 luciferase reporter, luminescence. 360,000 compounds, 0.12% hits. AID 588354;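 active = inhibition above the campaign mean plus 3 SD, with each screening campaign given its own cutoff, cut at about 60% in these data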;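 also: 0% = DMSO treated cells and 100% = gossypol at 36 µM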
Target sequence (Q15788 whole entry, looked up, the tested form may be a part): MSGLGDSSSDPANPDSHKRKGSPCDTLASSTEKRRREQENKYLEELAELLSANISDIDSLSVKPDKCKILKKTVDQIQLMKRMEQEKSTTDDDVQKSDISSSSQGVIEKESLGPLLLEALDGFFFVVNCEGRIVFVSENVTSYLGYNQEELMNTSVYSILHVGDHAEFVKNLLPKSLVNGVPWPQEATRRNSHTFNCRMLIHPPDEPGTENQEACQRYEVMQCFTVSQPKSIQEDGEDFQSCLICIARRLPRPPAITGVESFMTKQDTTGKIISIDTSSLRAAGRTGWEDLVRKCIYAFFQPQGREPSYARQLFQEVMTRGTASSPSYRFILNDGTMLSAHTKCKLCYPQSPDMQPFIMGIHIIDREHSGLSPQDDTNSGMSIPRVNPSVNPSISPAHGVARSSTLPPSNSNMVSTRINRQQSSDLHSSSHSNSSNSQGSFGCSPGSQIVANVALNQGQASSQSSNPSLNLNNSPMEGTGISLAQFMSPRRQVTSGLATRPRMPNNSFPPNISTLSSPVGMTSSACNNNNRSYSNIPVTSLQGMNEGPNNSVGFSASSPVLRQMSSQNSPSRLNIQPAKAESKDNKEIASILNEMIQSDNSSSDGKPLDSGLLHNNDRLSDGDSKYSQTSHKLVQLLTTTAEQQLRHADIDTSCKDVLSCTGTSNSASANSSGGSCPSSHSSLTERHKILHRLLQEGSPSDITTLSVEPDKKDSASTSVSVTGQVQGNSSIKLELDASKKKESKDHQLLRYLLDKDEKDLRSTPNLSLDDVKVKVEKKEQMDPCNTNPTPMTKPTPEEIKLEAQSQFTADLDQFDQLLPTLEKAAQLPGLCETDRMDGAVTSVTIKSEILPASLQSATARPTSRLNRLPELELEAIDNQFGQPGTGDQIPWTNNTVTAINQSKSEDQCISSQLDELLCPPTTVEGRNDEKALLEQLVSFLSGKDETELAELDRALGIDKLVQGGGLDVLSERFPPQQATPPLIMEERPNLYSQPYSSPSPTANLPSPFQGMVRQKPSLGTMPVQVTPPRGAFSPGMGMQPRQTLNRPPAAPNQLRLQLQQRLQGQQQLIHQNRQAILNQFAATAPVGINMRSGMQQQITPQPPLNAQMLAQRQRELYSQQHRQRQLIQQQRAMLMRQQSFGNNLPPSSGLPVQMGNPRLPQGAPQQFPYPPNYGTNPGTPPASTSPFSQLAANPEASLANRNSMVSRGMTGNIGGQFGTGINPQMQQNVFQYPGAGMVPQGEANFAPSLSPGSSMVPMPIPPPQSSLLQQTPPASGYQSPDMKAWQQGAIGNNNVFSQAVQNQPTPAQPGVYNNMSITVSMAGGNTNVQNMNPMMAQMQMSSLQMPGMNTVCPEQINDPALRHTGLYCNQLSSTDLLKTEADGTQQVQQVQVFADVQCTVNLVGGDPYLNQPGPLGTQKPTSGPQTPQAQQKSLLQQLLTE
Shn3 inh set2 = Schnurri-3 reporter inhibition in Clone20 osteoblasts; AID 588674; 360,000 compounds, 0.52% hits; inhibition, % at 12.5 µM; Clone20 osteoblast Shn3 3'UTR firefly luciferase, 24 h;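 active = mean inhibition of at least 75% with every replicate also reaching 75%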;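 also: 0% = median of neutral control wells and 100% = pilot-screen positive control compound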
An asterisk follows results filed as active; x = no result shown; ! = not active in a repeat.

SMILES	NCOA2 inhibitor	LRH-1 inv ag	SRC3 inh	Gli-Sufu block	NCOA1 inh	Shn3 inh set2
COc1ccc(NC(=O)/C(Cl)=C(/Cl)S(=O)Cc2ccc(Cl)cc2)cn1 (stereo unspecified)	64.5*	51.1	12.9	46.3	-84.5	96.3*
Cc1ccccc1C(=O)N1CCN(c2ccc(NC(=O)c3ccc4c(c3)OCCO4)cc2)CC1	41.1	35.5	39.5	33.8	34.7	85.9*
CC1CCC(C(C)C)C(OC(=O)C[n+]2cccc(C(N)=O)c2)C1 (stereo unspecified)	-6.8	-23.4	8.0	-27.7	-2.2	5.2
CCC1CCCCN1S(=O)(=O)c1ccc(NC(=O)c2nc(S(C)(=O)=O)ncc2Cl)cc1 (stereo unspecified)	38.5	-4.5	-64.4	1.2	-102.4	96.5*
O=C(CSc1nnc(SCc2cccc3ccccc23)s1)c1ccc(F)cc1	10.6	x	x	x	x	x
CCCCc1c(CCC)c(=N)c2ccccc2n1C	15.5	9.8	18.0	75.9*	21.6	67.7
O=C(NC1CCCCN(Cc2cccc(Cl)c2)C1=O)c1cccc(C(F)(F)F)c1 (stereo unspecified)	-6.9	x	x	x	x	x
COC(=O)COc1ccc(-c2nccc(-c3ccccn3)n2)cc1	61.2*	-0.8	26.1	29.1	19.4	24.8
Cc1onc(-c2c(Cl)cccc2Cl)c1C(=O)N[C@@H]1C(=O)N2[C@@H]1SC(C)(C)[C@@H]2C(=O)O	-0.9	9.7	-1.3	-0.9	-5.5	91.0*!
Cc1ccc(-c2noc(CCCC(=O)NC3CCCC3)n2)cc1	53.0*	18.6	29.4	0.8	5.0	73.3
C#CCCN([C@@H](CC(C)C)C(=O)OC)S(=O)(=O)c1ccccc1Br	2.1	x	x	x	x	x
Cc1ccc(C2=[N+]([O-])C3(CCCCC3=O)N(O)C2(C)C)cc1 (stereo unspecified)	78.3*	7.8	-2.3	8.7	3.7	-7.6
Cc1cc(C(=O)COC(=O)c2ccccc2O)c(C)n1Cc1cccs1	85.7*	93.9*	86.7*	80.7*	89.8*	91.2*
Cc1cccc(CS(=O)(=O)c2ncc(Cl)c(C(=O)Nc3nnc(C(C)C)s3)n2)c1	x	22.9	14.3	32.3	-8.1	95.5*
Cc1ccc(CN2CCCCC(NC(=O)c3ccccc3C)C2=O)cc1 (stereo unspecified)	10.5	x	x	x	x	x
COc1ccccc1N(C)S(=O)(=O)c1ccc(C(=O)Nc2cc(F)ccc2C)cc1	24.6	4.2	1.9	-14.0	8.1	82.9*
Cc1cc(C(=O)OCCCN(C)C2CN(Cc3cn(Cc4ccccc4C(F)(F)F)nn3)S(=O)(=O)C2)no1 (stereo unspecified)	-11.8	x	x	x	x	x
CCCCC(=O)NC(c1ccc(C(C)C)cc1)c1ccc2cccnc2c1O (stereo unspecified)	25.4	6.6	67.9*	51.2	42.5	83.2
O=C(CSc1nnc(-c2cccnc2)n1C1CCCCC1)N1CCCC1	3.5	x	x	x	x	x
CC(O)(c1ccncc1)c1nc(-c2cccc(C(F)(F)F)c2)cs1 (stereo unspecified)	29.7	24.3	-9.8	x	12.1	85.2*
COP(=O)(O)C(C)NC(=O)OCc1ccccc1 (stereo unspecified)	-18.1	x	x	x	x	x
COc1cc(N)c(Br)cc1C(=O)O	-15.5	-12.4	8.5	-3.7	3.3	-7.0
O=[N+]([O-])c1ccc(NCCCN2CCC(C(O)(c3ccccc3)c3ccccc3)CC2)cc1	8.1	x	x	x	x	x
O=C(c1ccccc1)c1coc2c1C(=O)c1ccccc1C2=O	-27.8	-3.8	-19.1	-6.4	-57.1	-23.2
C/C(=N/NC(=O)c1ccoc1C)c1cccs1	-46.4	x	x	x	x	x
SMILES	NCOA2 inhibitor	LRH-1 inv ag	SRC3 inh	Gli-Sufu block	NCOA1 inh	Shn3 inh set2
O=C(NCCc1ccccc1)OCc1cn(Cc2cc(F)ccc2F)nn1	0.0	x	x	x	x	x
Cc1cc(C)n(-c2nc(Nc3ccccc3C(F)(F)F)nc(-n3nc(C)cc3C)n2)n1	21.4	42.5	13.8	8.6	3.3	97.2*
COc1ccc(CC(=O)Nc2cccc(-c3nnc(-c4ccccc4)o3)c2)cc1OC	60.8*	-54.5	50.8	x	36.2	63.6
COCCCN=C1NN=C(c2cc(C)n(-c3ccccc3F)c2C)CS1	-53.4	-113.5	-30.8	38.4	-42.2	39.2
CCN(CC)c1ccc(/C=C/c2cccc[n+]2C)c(OC)c1	4.1	82.1*	61.3	89.0*	58.5	89.1*
Cc1c(/C(O)=C2/C(=O)C(=O)N(Cc3cccnc3)C2c2ccccn2)cnn1-c1ccccc1 (stereo unspecified)	76.6*	71.1	76.1*	35.6	70.0*	60.2
CCN(CC)S(=O)(=O)c1cccc(C(=O)N/N=C(\C)c2ccc(O)cc2O)c1	36.8	-17.0	69.8*	-3.7	-13.9	93.5*
Cc1ccc(-c2nc3cccnc3o2)cc1NC(=O)COc1ccc(Cl)cc1C	-20.0	5.0	-15.7	3.9	-4.7	-1.6
CCOc1cc(CNCCc2ccc(S(N)(=O)=O)cc2)ccc1OCc1ccc(Cl)cc1	23.1	4.7	30.9	30.9	17.9	90.5*
COc1ccc(N2C(=O)c3ccc(C(=O)Nc4cc(OC)ccc4OC)cc3C2=O)cc1	-1.5	-8.3	0.1	x	-0.5	-2.2
CC(C)c1nnc(NC(=O)c2nc(S(=O)(=O)Cc3ccccc3F)ncc2Cl)s1	45.0	x	x	3.4	x	x
O=C(c1ccccc1)c1nn(-c2ccc(Cl)cc2)c(=O)cc1C(F)(F)F	68.9*	84.9*	63.6*	12.1	25.7	73.9
COCCCNC(=O)C1CCN(S(=O)(=O)c2ccc3[nH]c(=O)oc3c2)CC1	-39.8	x	x	x	x	x
CCn1c2ccccc2c2cc(NC(=O)COc3ccc(OC)cc3)ccc21	-1.8	3.0	2.2	10.5	11.1	-11.5
Oc1ccc(-c2csc(Nc3cccc4ccccc34)n2)cc1O	-8.2	-13.4	1.1	-0.6	-1.3	86.6*
Cc1[nH]c2ccccc2c1CC#N	4.4	13.9	26.3	1.9	13.1	x
CC(=O)NC(C)c1cc(F)c2cccnc2c1O (stereo unspecified)	-10.3	22.7	2.4	-23.1	-2.5	-12.9
CC(C)CN1C(=O)[C@@]2(CC(=O)N(C)C2c2ccccc2)c2cc(-n3cc(CCc4ccccc4)nn3)ccc21 (stereo partly specified)	8.4	x	x	x	x	x
O=C(C[C@@H]1C/C=C\C[C@H](NC(=O)OCC2c3ccccc3-c3ccccc32)C(=O)OC[C@@H]2CCCN2C1=O)N[C@@H](CO)Cc1ccccc1	-13.5	-10.2	-2.5	33.3	2.0	11.0
C=CCN=C1NN=C(c2cc(C)n(CC=C)c2C)CS1	57.8*	41.9	70.3*	71.3*	71.2*	71.9
CCc1ccc(S(=O)(=O)Nc2c(C)n(C)n(-c3ccccc3)c2=O)cc1	-12.5	15.7	9.2	0.8	-8.1	3.2
O=C(Cn1nnc(-c2ccc(N3CCOCC3)cc2)n1)c1cccc(F)c1	-1.9	x	x	x	x	x
CCC(C)[C@@H](C(=O)OC)N(Cc1cn(Cc2ccccc2)nn1)S(=O)(=O)c1ccccc1Br (stereo partly specified)	-2.7	x	x	x	x	x
CCC(=O)NC(c1ccccc1OC)c1ccc2cccnc2c1O (stereo unspecified)	x	32.0	37.0	49.3	23.3	89.4*

Screens as filed in PubChem BioAssay.
